# Assay outcomes deposited in PubChem by National Center for Advancing Translational Sciences (NCATS).
# SMN2 splice enh: SMN2 splice variant enhancement; HEK293 SMN2-luciferase splicing reporter, luminescence, 30-36 h; Potency, µM (titrated, usually from 46.1 µM), inactives show at the top dose activity change, positive = activation, hits mostly activators; 210,000 tested, 2.8% active; also: % of control where 0% means no effect; nearly all actives have a fitted effect of over 55% in size
#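 HEK293 cells carry an SMN2 […]–luciferase reporter in which exon 7 inclusion puts luciferase in frame. Cells were plated 10-12 h before compound addition, then incubated 30-36 h at 37C. ONE-Glo luminescence was read; sodium butyrate at 4.5 mM final served as control.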
# ELG1 genotoxic: inducers of genotoxicity in HEK293T ELG1-luciferase cells. AID 504466. 330,000 tested, 1.3% active. Potency, µM (doses to about 46 µM), for inactives: at the top dose activity change, positive = activation, actives largely listed as activators. HEK293T ELG1-luciferase reporter, luminescence, 16 h; also: % of control where 0% means no effect; nearly all actives have a fitted effect of over 60% in size
#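 Genotoxicity was scored as increased ELG1-luciferase reporter signal, measured by ONE-Glo luminescence (30 min, room temperature). Compound or vehicle exposure of the HEK293T reporter cells lasted 16 hr at 37°C.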
# FLuc counter: firefly luciferase modulation, counter-screen for miR-21 project. purified FLuc, Km substrates, luminescence inhibition. 360,000 tested, 6.9% active. Potency, µM (series often up to 57.5 µM), without a hit: at the highest dose activity change, negative = inhibition, actives largely listed as inhibitors;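 also: plate controls were vehicle for no effect and reference inhibitor for full effect; nearly all actives have a fitted effect of over 55% in size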
# Target sequence (P08659 whole entry, looked up): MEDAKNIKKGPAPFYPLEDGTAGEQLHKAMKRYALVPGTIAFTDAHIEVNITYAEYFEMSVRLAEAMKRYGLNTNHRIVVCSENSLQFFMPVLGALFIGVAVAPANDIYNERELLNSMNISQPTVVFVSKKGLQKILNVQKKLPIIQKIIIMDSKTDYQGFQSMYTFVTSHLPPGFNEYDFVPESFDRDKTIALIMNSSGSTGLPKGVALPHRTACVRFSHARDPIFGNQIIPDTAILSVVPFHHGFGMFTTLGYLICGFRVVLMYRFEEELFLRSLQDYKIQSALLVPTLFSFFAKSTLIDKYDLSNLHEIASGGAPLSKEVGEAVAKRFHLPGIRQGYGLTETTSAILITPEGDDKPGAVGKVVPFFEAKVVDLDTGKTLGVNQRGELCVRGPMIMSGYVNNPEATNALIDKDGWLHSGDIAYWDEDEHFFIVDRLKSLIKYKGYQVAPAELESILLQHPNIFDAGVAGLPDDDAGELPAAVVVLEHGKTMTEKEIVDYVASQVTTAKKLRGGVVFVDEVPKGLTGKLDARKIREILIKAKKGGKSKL
#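 Biochemical qHTS of compounds, final roughly 60 µM downward over six points, against 10 nM purified firefly luciferase using Km concentrations of substrates (10 uM D-luciferin, 10 uM ATP) in Tris acetate pH 7.5 buffer; luminescence output.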
# NPC1 prom act: activates the NPC1 promoter | Potency, µM (series often up to 9.22 µM), for the others: top-dose activation, hits mostly activators | 320,000 tested, 2.4% active | Huh7 NPC1 promoter luciferase reporter, 24 h; also: % of control where 0% means no effect; nearly all actives have a fitted effect of over 60% in size
#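 Compounds in DMSO were transferred onto Huh7 NPC1-luciferase reporter cells pre-incubated 2 h; after 24 h at 37 °C, Amplite reagent was dispensed and luminescence recorded 10 min later.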
# Rab9 promoter act: Rab9 promoter activation | Huh7 Rab9 promoter-luciferase reporter, luminescence, 24 h | Potency, µM (series often up to 9.22 µM), for inactives: top-dose activation, negative = inhibition, hits mostly activators | 320,000 tested, 2.8% active; also: % of control where 0% means no effect; nearly all actives have a fitted effect of over 60% in size
#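 Huh7 cells stably carrying Rab9 promoter–luciferase reporter, plated 1500 cells/well, compound added after 2 h and incubated 24 h at 37 °C; luciferase luminescence then read after 10 min with detection reagent.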
# Starred values were filed as active, the others as inactive; ? = inconclusive; . = not tested or not shown; [ ] = another dose, or the depositor's remark. Most compounds without a hit are left out; they make up all but 7.4% or so of the library. Calls follow the shape of the dose curve; as a rule, active = well fitted curve in the direction sought with a large enough effect; inconclusive = small, poorly fitted or top-dose-only effect, or another doubt; inactive = no such curve, though single readings can be large; an effect the other way counts as inactive or inconclusive. Potency is read from the fitted curve at half-maximal effect.
SMILES,SMN2 splice enh,ELG1 genotoxic,FLuc counter,NPC1 prom act,Rab9 promoter act
COc1ccc(-c2ccc(CNCc3ccccn3)o2)cc1Cl,.,8%,?,-4%,-3%
O=C(CN1C(=O)S/C(=C\C=C\c2ccccc2)C1=O)Nc1cccc(O)c1,71%,?,12µM*,21%,?
CCc1ccc(S(=O)(=O)Nc2cccc(-c3ccc(N4CCOCC4)nn3)c2)cc1,.,.,8.5µM*,.,.
COc1ccc(NC(=O)N2CCCC3(CCN(C(=O)c4cccc(F)c4)CC3)C2)cc1,-7%,.,.,.,.
CCOc1ccc2cc(-c3nnc(Nc4ccccc4F)s3)c(=O)oc2c1,6%,.,-7%,.,.
Cc1c(CC(=O)NCCc2ccc(Cl)cc2)c(=O)oc2c(C)c3occ(C(C)(C)C)c3cc12,3%,.,1%,.,.
c1ccc(C2Nc3ccccc3-c3nc4ccccc4n32)cc1 (stereo not given),26%,?,21µM*,3%,6%
Cc1ccc2nc(/C(C#N)=C\c3ccc([N+](=O)[O-])o3)[nH]c2c1,-97%,1%,-15%,-36%,-28%
NC(=S)NCCCC(N)C(=O)O (stereo not given),-13%,.,.,.,.
CC(=O)c1ccc(NC(=O)CCc2c(C)nc3cc(-c4ccc(Cl)cc4)nn3c2C)cc1,-21%,.,17µM*,.,.
Cc1nc(-c2coc3cc(C)c(N=O)c(O)c3/c2=N\N)cs1,3%,3%,?,-3%,-4%
CC[C@@H]1Cn2c(c3nc(-c4ccccc4)nc-3n(C)c2=O)N1,-11%,.,.,.,.
Cc1ccc(C(=O)OCC(=O)c2cc(C)n(CC3CCCO3)c2C)cc1 (stereo not given),-2%,?,4.3µM*,2.2µM*,2.2µM*
COc1cccc(NC(=O)Cc2nc(-c3ccccc3)sc2-c2ccc(C)cc2)c1,2%,1%,15µM*,3%,8%
CC(=O)c1ccc(OCc2cc(C(=O)N(C)CCOc3ccc(C)cc3)no2)cc1,.,2.9µM*,9.5µM*,2.5µM*,4µM*
C/C(=N\Nc1ccc(Cl)c(C(=O)O)c1)c1cc2ccccc2o1,25%,?,27µM*,18%,?
O=C(NCc1ccco1)c1ccc2c(c1)N(Cc1ccc(F)cc1)C(=O)c1ccccc1S2(=O)=O,-3%,.,2%,.,.
O=C(Nc1nc2n(n1)C(c1ccc(Cl)cc1)C=C(c1ccccc1)N2)c1ccco1 (stereo not given),.,.,-5%,.,.
COCCNc1ccnc(-c2ccccc2CN(C)C)n1,-5%,.,.,.,.
COc1cc(NC(=S)N2CCCC(CO)C2)cc(OC)c1 (stereo not given),11%,3%,?,-2%,13%
Cc1nc2c(-c3ccccc3)c[nH]n2c(=O)c1Cc1ccccc1,-60%,1%,27µM*,8%,?
O=C(Cn1cc2c(n1)CCCC2)Nc1cc(C(F)(F)F)ccc1Cl,-6%,.,-5%,.,.
Cc1ccc(/C=N/Nc2nc3ccccc3s2)o1,2µM*,0.82µM*,0.85µM*,?,?
Cc1c(C(=O)N(C)c2ccccc2)sc2nc(-c3ccc(F)cc3)cn12,.,.,17µM*,.,.
O=c1[nH][nH]c(C(F)(F)F)c1C=Nc1ccccc1Cl,-9%,0%,?,-4%,1%
SMILES,SMN2 splice enh,ELG1 genotoxic,FLuc counter,NPC1 prom act,Rab9 promoter act
Cc1ccccc1Nc1c(-c2ccc(N3CCOCC3)cc2)nc2ccc(Br)cn12,-8%,.,3.4µM*,.,.
O=C(Oc1ccc2cc(Br)ccc2c1)c1cccnc1,-4%,-2%,?,-1%,8%
Nc1c2c(nc3sc4c(c13)CCCC4)-c1ccccc1CC2,.,0.73µM*,0.13µM*,0.5µM*,0.14µM*
CC(=O)Nc1ccc(NC(=O)c2cc(-c3ccccc3)nc3ccccc23)cc1,.,-10%,?,12%,7%
N#C/C(=C\c1cccs1)C(=O)Nc1nccs1,?,?,4.3µM*,3.5µM*,2.8µM*
COc1ccc(-c2cc(=O)oc3cc(O)ccc23)cc1,.,-9%,-5%,3%,0%
COc1cc(Nc2cc(C)nc3ncnn23)cc(OC)c1,?,23µM*,1%,-17%,1%
CCc1ccc(C(=O)Nc2nc3ccccc3[nH]2)cc1,.,?,0.11µM*,0.1µM*,?
COc1ccc(CNc2cc(-c3ccccc3CN(C)C)ncn2)c(OC)c1,-1%,.,.,.,.
Cc1nc(CSc2nsc(/C=C/N(C)C)c2C#N)cs1,-4%,1%,24µM*,-15%,13%
CCOc1ccccc1CNC(=O)CSc1n[nH]c(-c2ccccc2Cl)n1,.,.,-20%,.,.
C=C(C)COc1ccc2c(C)c(CC(=O)OC)c(=O)oc2c1C,-36%,9.2µM*,9.5µM*,?,?
O=C(NCc1ccccc1)c1ccc(Cn2c(=O)c3cccn3c3cccnc32)cc1,.,.,3%,.,.
COc1ccc(-n2ccnc2CN2CCCC(CO)(Cc3cccc(OC)c3)C2)cc1 (stereo not given),.,-9%,24µM*,-3%,1%
Cc1ccc(Cn2c(C(C)NC(=O)c3ccccc3)nc3ccccc32)cc1 (stereo not given),.,.,-4%,.,.
Cc1ccc(-c2cc(C(=O)Nc3cccnc3)[nH]n2)c(O)c1C,.,9.2µM*,3.4µM*,?,4µM*
Cc1cccnc1NC(=O)Nc1ccc(Cl)cc1,.,?,4.3µM*,-8%,4µM*
C1CCN=C(Nc2nc3c(s2)CCCC3)CC1,10µM*,11%,?,?,?
CCCN(CCC)CCNC(=O)CCC(=O)Nc1ccc2nc(N3CCOCC3)cc(C)c2c1,.,?,-1%,?,3.5µM*
C/C(=N\NC(=O)c1ccccc1O)c1ccc(Br)s1,1.6µM*,5%,3.8µM*,?,?
Cc1ccc(C)c(NC(=O)c2nc(-c3ccccc3)n(-c3ccccc3)n2)c1,-6%,-12%,0%,1%,1%
OCCNCCCCOc1ccc(OCc2ccccc2)cc1,16µM*,?,11µM*,?,3.5µM*
Fc1ccc(OCc2nnc(-c3ccccc3Br)o2)c(Cl)c1,.,2.3µM*,9.5µM*,?,2.5µM*
O=C(Nc1ccc(F)c(Cl)c1)c1cc(S(=O)(=O)N2CCCc3ccccc32)ccc1F,.,.,12µM*,.,.
CC(=O)Nc1ccc(-c2csc(N3CCC(C(N)=O)CC3)n2)cc1,.,.,-11%,.,.
SMILES,SMN2 splice enh,ELG1 genotoxic,FLuc counter,NPC1 prom act,Rab9 promoter act
COCC(=O)N1CCC2(CC1)CN(c1cccc(-c3ccccc3)c1)C2,-7%,.,.,.,.
CCCCCc1ccc(-c2cn(CC3CCCCC3)nn2)cc1,.,0%,-1%,?,2µM*
O=C(NCC1CCCO1)c1ccccc1-c1nc(-c2ccc(Cl)cc2)no1 (stereo not given),-4%,-7%,15µM*,3%,-6%
COc1ccc(C(=O)Nc2nnc(C(F)(F)F)s2)cc1,5µM*,?,5.4µM*,1.8µM*,2.5µM*
CCOc1ccc(C(=O)Nc2ccc(C(=O)OCc3cc(=O)n4ccsc4n3)cc2)cc1,.,.,-3%,.,.
Nc1ncnc(Nc2ccccc2)n1,.,2%,-13%,3%,-2%
O=C(Nc1ccc(NC(=O)c2cccc([N+](=O)[O-])c2)cc1)c1cccc([N+](=O)[O-])c1,.,13%,-18%,16%,15%
